According to PubChem BioAssay (NCI):
The panel holds about 83,000 compounds, 20% with a hit somewhere; the sample as a whole holds those more often.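 Each cell line was grown in a 96-well plate and treated with one concentration of compound for 48 hours. Values below 10 were considered active.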 A number with no mark means an inactive call. Activity calls are given as the source filed them.

Legend:
Experiment in all cases: NCI-60 one-dose screen, 48 h (100 = growth as untreated, 0 = no growth, -100 = all killed)
Conditions in all cases: 10 µM unless noted
[1] = test system: HCT-15 colon
[2] = test system: HT29 colon
[3] = test system: SNB-75 CNS
[4] = test system: SNB-19 CNS
[5] = test system: U251 CNS
[6] = test system: SK-MEL-5 melanoma
[7] = test system: UACC-62 melanoma
[8] = test system: LOX IMVI melanoma
[9] = test system: SK-MEL-28 melanoma
[10] = test system: PC-3 prostate

Structure (SMILES) | growth [1] | growth [2] | growth [3] | growth [4] | growth [5] | growth [6] | growth [7] | growth [8] | growth [9] | growth [10] [%]
CC1=CCc2ccccc21 | 109% | 95.7% | 83.9% | 101% | 103% | 101% | 86.2% | 105% | 104% | 
CC(C)(C)c1cc(C(=O)Nc2ccc(C(=O)NCCN)cc2)cc(C(C)(C)C)c1 | 76.6% | -21.7% (active) | 55.6% | 33.6% | -6.92% (active) | 23.8% | -71.8% (active) | -65.5% (active) | -64.4% (active) | 
C[C@]12CCc3c(ccc4cc(O)ccc34)[C@@H]1CC[C@H]2O | 93.4% | 104% | 89.2% | 87.2% | 101% | 101% | 61.4% | 96.4% | 99.3% | 
CCN1c2ccccc2C(Cl)(c2ccc(N(C)C)cc2)c2ccccc21 | 73.6% | 3.81% (active) | 68.5% | 53.8% | 19.5% | 78.9% | 51.6% | 18.9% | 86.2% | 
CC(C)C1=NOC(=O)C1=Cc1cn(-c2cccnc2)nc1-c1ccccc1 | 94.2% | 99.1% | 88.4% | 93.9% | 83.5% | 102% | 90.4% | 80.2% | 112% | 
O=[N+]([O-])c1cc([N+](=O)[O-])c(NN=C(c2ccc(O)cc2)c2ccc(O)cc2)cc1Cl | -85.8% (active) | -82.6% (active) | -15.6% (active) | 89.4% | -99.9% (active) | 59.5% | 18.4% | -94% (active) | -90.3% (active) | 
Cc1cc2c(C(C)C)c(O)c(O)c(C=NCc3ccoc3)c2c(O)c1-c1c(C)cc2c(C(C)C)c(O)c(O)c(C=NCc3ccco3)c2c1O | 19.5% | 31.2% | 64.9% | 19.8% | 25.6% | 91.7% | 67.9% | 37% | 70.3% | 
Oc1c(CNCCNCc2cc(Cl)cc(Cc3ccccc3)c2O)cc(Cl)cc1Cc1ccccc1 | 25.7% | 30.6% | 28.4% | 2.51% (active) | 17% | -13.2% (active) | -11.5% (active) | 4.57% (active) | 19.5% | 
Cc1nc(Cl)c2c(n1)N(C)c1ccc(Cl)cc1C(C)C2 (centres undefined) | 90.5% | 83.8% | 66.1% | 90.5% | 90.1% | 82.5% | 65% | 92.3% | 105% | 
Cn1cc(-c2nnc(-c3cn(C)c4ncc(Br)cc34)o2)c2ccccc21 | 53.3% | 87.7% | 65.8% | 87.6% | 94.3% | 80.1% | 70.8% | 92.3% | 91.7% | 
O=c1cc(-c2ccccc2)oc2c(O)c(O)ccc12 | 38% | 77.4% | 73.7% | 58% | 43.1% | 53.6% | 72.7% | 53.9% | 81% | 
N/C(=N\c1nc2ccccc2[nH]1)NC(=O)Cc1cccc2ccccc12 | 71.7% | 83.5% | 87.5% | 87.6% | 80.6% | 82.2% | 81.8% | 81.4% | 86.9% | 
CCCCCCSc1ncnc2nc[nH]c12 | 90.8% | 103% | 91.2% | 86.2% | 90.1% | 94% | 77% | 80.1% | 101% | 
CCOc1cc(NC(=O)c2ccccc2)c(OCC)cc1N | 111% | 121% | 106% | 105% | 106% | 107% | 106% | 100% | 118% | 
COc1ccc(C2=C(c3cn(C)c4ccccc34)C(=O)OC2)cc1OC | 23.7% | 6.9% (active) | -29.3% (active) | 38.3% | 35.1% | 16.4% | 26.8% | 49.6% | 69.9% | 
Cc1nc(-c2ccccc2)sc1CC#N |  | 105% | 113% | 103% | 100% | 107% | 106% | 102% | 120% | 108
Brc1ccc(-c2nnc3c4[nH]ccc4ncn23)cc1 |  | 94.9% | 95.6% | 95.5% | 100% | 93.3% | 72% | 85.4% | 114% | 90.6
Cn1cc(-c2nnc(-c3cn(C)c4ncccc34)o2)c2ccccc21 |  | 12.1% | -18.3% (active) | 42.3% | 30.1% | 0.903% (active) | 27.7% | 48.6% | 55.9% | 39.8
COc1ncnc2c(-c3ccccc3)cn(COCc3ccccc3)c12 |  | 47.8% | 99.8% | 78% | 60.1% | 5.61% (active) | 40.4% | 56% | 77.9% | 25.2
CC(=O)CC(=O)SC1=NCCS1 |  | 105% | 109% | 107% | 102% | 112% | 115% | 97.7% | 115% | 89.9
O=C1COCCN1c1ccc(NCc2cn(Cc3ccc(F)cc3)c3ccccc23)cc1 |  | 34.8% | 65.3% | 92.2% | 55.9% | 27.3% | -65.8% (active) | 83.9% | 87.6% | 93.3
CCN(CC)c1cc(N)c(Cc2c(N)cc(N(CC)CC)cc2Cl)c(Cl)c1 |  | 27.6% | 8.86% (active) | 35.1% | 21.6% | -27.8% (active) | 47.5% | 37.7% | 53.2% | 38.4
O=C(O)c1ccccc1C(F)(F)F |  | 107% | 77.1% | 99.1% | 96.5% | 105% | 95% | 81.2% | 121% | 99.7
O=C(Nc1ccc(CN2CCOCC2)c(C(F)(F)F)c1)c1nc2ccc3[nH]ncc3c2c2c1CCCC2 |  | 74.8% | 128% | 98.4% | 92% | 102% | 79.2% | 90.5% | 103% | 66.2
CCC(Br)(CC)C(=O)c1ccc(OCC(=O)O)c(Cl)c1Cl |  | 110% | 92.7% | 104% | 106% | 97.7% | 87.4% | 96.9% | 111% | 
Cc1ccc(NC(=O)N[C@@H](Cc2cc(F)cc(F)c2)C(=O)N[C@@H]2C(=O)N3CCC[C@H]3C(=O)N3CCCC[C@H]3C(=O)N[C@@H](C)C(=O)N3C[C@H](C)C[C@H]3C(=O)O[C@H]2C)cc1 |  | 30.3% | 10.7% | 22% | 29.8% | 10.8% | 25.8% | 38.2% | 39.4% | 16.1
COc1cc(/C=C/C(=O)/C=C/c2ccc(-n3ccnc3C)cc2)ccc1O |  | -42.9% (active) | 76.4% | 79.3% | -1.61% (active) | 85.2% | 95.1% | -88.7% (active) | 84.1% | 
COc1ccc2nc3cc(Cl)ccc3c(Nc3ccc(O)c(CN4CCCC4)c3)c2c1 |  | -22.8% (active) | 31.5% | 62.5% | 0.559% (active) | 41.1% | 51.9% | -68.6% (active) | 82.9% | 24.2
O=C(Oc1ccc(Cl)cc1[N+](=O)[O-])Oc1ccc(Cl)cc1[N+](=O)[O-] |  | 107% | 108% | 115% | 99% | 120% | 113% | 111% | 106% | 88.5
